{"source": "PubChem BioAssay AID1671192", "about": "(National Center for Advancing Translational Sciences (NCATS), 2021)", "note": "Results filed as inconclusive are left out. Active and inactive are the calls of the source. Calls come from the whole dose curve; as a rule, active = well fitted curve in the direction sought with a large enough effect; inconclusive = small, poorly fitted or top-dose-only effect, or another doubt; inactive = no such curve, though single readings can be large or run the other way."}
{"molecular_target": "Polyunsaturated fatty acid lipoxygenase ALOX15 (Homo sapiens) (UniProt P16050)", "sequence (P16050 whole entry, looked up)": "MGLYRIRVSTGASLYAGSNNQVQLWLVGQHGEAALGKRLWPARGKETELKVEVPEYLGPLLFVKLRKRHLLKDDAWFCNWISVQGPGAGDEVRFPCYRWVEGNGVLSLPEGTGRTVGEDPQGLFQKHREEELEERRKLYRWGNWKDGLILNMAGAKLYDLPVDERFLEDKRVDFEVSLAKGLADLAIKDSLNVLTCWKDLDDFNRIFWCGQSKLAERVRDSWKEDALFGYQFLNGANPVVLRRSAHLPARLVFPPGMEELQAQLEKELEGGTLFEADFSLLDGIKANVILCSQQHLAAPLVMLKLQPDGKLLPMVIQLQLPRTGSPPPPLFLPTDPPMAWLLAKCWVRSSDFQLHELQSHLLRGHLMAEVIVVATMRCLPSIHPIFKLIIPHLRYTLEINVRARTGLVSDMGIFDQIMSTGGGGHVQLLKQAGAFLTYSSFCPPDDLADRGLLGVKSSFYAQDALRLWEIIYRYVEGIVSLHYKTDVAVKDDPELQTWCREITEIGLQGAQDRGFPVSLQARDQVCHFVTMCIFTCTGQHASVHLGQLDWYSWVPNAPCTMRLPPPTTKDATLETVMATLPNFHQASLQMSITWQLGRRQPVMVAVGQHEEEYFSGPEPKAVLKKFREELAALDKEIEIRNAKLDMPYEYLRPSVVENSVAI", "assay": "Counterscreen qHTS for inhibitors of human arachidonate 12S-lipoxygenase (ALOX12): ALOX15 Assay; note: 0% is about no effect", "settings": "purified ALOX15 enzyme activity; series mostly up to 110 µM; activity change, negative = inhibition: at the top concentration", "in_short": "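Purified human ALOX15 (15hLO-1) at 40 nM in 25 mM HEPES, 0.01% Triton X-100, pH 7.5, preincubated with compound 15 min at RT. Then 50 uM arachidonic acid for 30 min; hydroperoxide detected by Fe-xylenol orange as the 573/405 nm absorbance ratio.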"}
{"molecule": "O=C(C1CCCC1)N1Cc2ccccc2CC2(CCCN(CC3CCNC3)C2)C1", "note": "(centres undefined)", "activity change, negative = inhibition": "-12.4% (inactive)"}
{"molecule": "O=C1NCc2ccccc2CC12CCN(Cc1cccc3ccccc13)C2", "note": "(centres undefined)", "activity change, negative = inhibition": "-22.1% (inactive)"}
{"molecule": "CCC(=O)N1Cc2ccccc2CC2(CCN(CCc3ccc(C)cc3)CC2)C1", "activity change, negative = inhibition": "-7.6% (inactive)"}
{"molecule": "O=C(c1cc(C2CC2)nc2c1c(C1CCCN1)nn2-c1ccccc1)N1CCOCC1", "note": "(centres undefined)", "activity change, negative = inhibition": "-11.8% (inactive)"}
{"molecule": "O=C1NCc2ccccc2CC12CCN(Cc1ccnc3ccccc13)C2", "note": "(centres undefined)", "activity change, negative = inhibition": "12.1% (inactive)"}
{"molecule": "CC(C)[S+](=O)([O-])N1CCCC1c1nnc2n1CCNC2", "note": "(centres undefined)", "activity change, negative = inhibition": "-2.34% [at 146 µM] (inactive)"}
{"molecule": "O=C(NCc1ccncc1)c1cc(C2CC2)nc2c1c(C1CCCN1)nn2-c1ccccc1", "note": "(centres undefined)", "activity change, negative = inhibition": "5.49% (inactive)"}
{"molecule": "O=Cc1ccc(-c2cncc(C(=O)O)c2)cc1", "activity change, negative = inhibition": "-21.9% [at 233 µM] (inactive)"}
{"molecule": "O=C1NCc2ccccc2CC12CCN(Cc1ccc(Cl)s1)C2", "note": "(centres undefined)", "activity change, negative = inhibition": "-19.6% (inactive)"}
{"molecule": "CC(=O)N1Cc2ccccc2CC2(CCN(Cc3ccncc3)C2)C1", "note": "(centres undefined)", "activity change, negative = inhibition": "-26.4% [at 146 µM] (inactive)"}
{"molecule": "O=C(c1ccccc1)N1CCC2(CC1)C(=O)NCN2C(=O)Cc1ccccc1", "activity change, negative = inhibition": "7.33% (inactive)"}
{"molecule": "CNCc1sc2ccccc2c1C", "activity change, negative = inhibition": "-9.89% [at 233 µM] (inactive)"}
{"molecule": "CN1CC(=O)N(C2CCNCC2)Cc2c(NC3CCCCC3O)ncnc21", "note": "(centres undefined)", "activity change, negative = inhibition": "-2.53% (inactive)"}
{"molecule": "O=C(NC1CC1)c1cc(C2CC2)nc2onc(C3CCNCC3)c12", "activity change, negative = inhibition": "-21.6% [at 146 µM] (inactive)"}
{"molecule": "CN1CC(=O)N(C2CCCNC2)Cc2c1ncnc2N1CCc2ccccc2C1", "note": "(centres undefined)", "activity change, negative = inhibition": "1.42% (inactive)"}
{"molecule": "N#Cc1cccnc1-c1cccc(C(=O)O)c1", "activity change, negative = inhibition": "-10.8% [at 146 µM] (inactive)"}
{"molecule": "O=S(=O)(c1ccccc1)N1Cc2ccccc2CC2(CCN(Cc3cccnc3)C2)C1", "note": "(centres undefined)", "activity change, negative = inhibition": "-36.4% (inactive)"}
{"molecule": "O=C1NCc2ccccc2CC12CCN(Cc1ccccc1Br)C2", "note": "(centres undefined)", "activity change, negative = inhibition": "-7.1% (inactive)"}
{"molecule": "CC1CCCN1c1ncnc2c1CN(C1CCCNCC1)C(=O)CN2C", "note": "(centres undefined)", "activity change, negative = inhibition": "-14.6% [at 146 µM] (inactive)"}
